# According to PubChem BioAssay:
# Results filed as inconclusive are left out. Activity calls are given as the source filed them.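 Rule for the calls, unless noted: active = differentiation response of at least 50%, scaled between solvent and reference control, from cells with both markers; inactive = the rest.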
# Key:
# [1] = yeast TOR pathway RPL19A-GFP modulators, primary screen, cell-based, S. cerevisiae, multiplex flow cytometry (AID 1862; in the data active = percent of DMSO control GFP below about 86%;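 note: lower values mimic rapamycin by blocking the RPL19A rise seen in DMSO cells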); settings: S. cerevisiae RPL19A-GFP strain, flow cytometry fluorescence, 3 h; at 10 µM; stronger effect = lower value
# [2] = modulators of MEP2-GFP levels in yeast, primary screen, S. cerevisiae, multiplex flow cytometry (AID 1867;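 active = GFP response, as percent of the DMSO control, above the screen-wide mean plus 3 SD, about 139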;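 note: median GFP channel fluorescence of barcode-gated MEP2-GFP cells measured by flow cytometry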); settings: S. cerevisiae MEP2-GFP strain, 3 h, at 10 µM, stronger effect = higher value, 100% means same as DMSO wells
# [3] = modulators of CIT2-GFP expression in yeast, primary screen, S. cerevisiae, GFP fusion, multiplex flow cytometry (AID 1870;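 active = percent response above a set limit, the screen-wide mean plus 3 SD, cut at about 130% in these data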;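 note: barcoded CIT2-GFP strain pooled with four other GFP strains with rapamycin as positive control; median GFP fluorescence per well over plate mean of DMSO wells so 100% = DMSO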); settings: 3 h, at 10 µM, stronger effect = higher value
# [4] = modulators of LAP4-GFP expression in yeast, primary screen, S. cerevisiae, multiplex flow cytometry (AID 1873;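 active = GFP signal, as percent of the solvent control, above the screen mean plus 3 SD, about 149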); settings: 3 h, at 10 µM, stronger effect = higher value
# [5] = modulators of AGP1-GFP expression in yeast TOR pathway, primary screen, cell-based, multiplex flow cytometry, S. cerevisiae (AID 1887;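 active = GFP signal above the screen-wide mean plus 3 SD, that is over about 124.5% of the solvent control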;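 note: AGP1-GFP fusion strain of S. cerevisiae within a five-strain barcoded multiplex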); settings: 3 h, at 10 µM, stronger effect = higher value
# [6] = inhibitors of CD8+ T cell-vesicle binding, pilot screen, LFA-1/ICAM-1 modulator project, MLPCN validation set, flow cytometry (AID 2523;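 active = response below a set limit, under 55% cells CD8-positive and vesicle-bound, and CD8 cells' 90th-percentile brightness under 279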;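 for vesicle binding response: mean PE anti-B7-1 fluorescence of CD8+ cells relative to row control; 100% = QL9-loaded vesicles with DMSO vehicle in the same plate row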); settings: 2C mouse CD8+ T cells, at 7 µM, stronger effect = lower value; double positive events: measured here: CD8+/vesicle+ event percentage
# [7] = target: Integrin beta-1 (Homo sapiens) + Integrin alpha-4 (Homo sapiens) (UniProt P13612+P05556); experiment: inhibition of HUTS-21 binding to VLA-4, pilot screen, VLA-4 allosteric modulator project, U937 cells, HUTS-21 mAb, flow cytometry, validation set (AID 2674;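 active = inhibition above 50%, about 3 SD of the validation set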;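 note: antibody binding induced by the VLA-4 ligand LDV present at three times its Kd; 0% = LDV ligand with antibody and no compound and 100% = antibody without LDV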); settings: HUTS-21 LIBS mAb binding, at 6.7 µM, stronger effect = higher value, binding induced by LDV ligand
# [8] = superoxide lowering in aged yeast cells, pilot screen, validation compound set (AID 2706;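 active = superoxide response below 65% of plate, a cut near 3 SD across the whole screen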;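 note: yeast exposed to compound for one week at 30 degrees C before staining; 100% = mean of all compound wells on the same plate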); settings: S. cerevisiae aging, superoxide DHE fluorescence; at 10 µM; stronger effect = lower value
# [9] = target: Beta-adrenergic receptor kinase 1 (Homo sapiens) (UniProt P25098); experiment: GRK2 binders displacing RNA aptamer, biochemical, validation, human GRK2, bead flow cytometry (AID 488806;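 active = aptamer binding inhibition above 30%, about 3 SD of noise from non-fluorescent compounds; inactive = inhibition at or below 30%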); settings: bead-bound GRK2, FAM-aptamer displacement, at 10 µM, stronger effect = higher value
# [10] = target: Beta-2 adrenergic receptor (Homo sapiens) (UniProt P07550); experiment: beta2AR agonists driving receptor internalization, pilot screen, cell-based, FAP fluorogen, flow cytometry, validation set (AID 504459;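 active = percent response above 42, roughly 3 SD of non-fluorescent test compounds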;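 note: agonist-driven loss of surface beta2AR via internalization measured by FAP dye flow cytometry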); settings: Am2.2-beta2AR cells, FAP surface receptor flow cytometry; at 10 µM; stronger effect = higher value
# [11] = target: AP-2 complex subunit beta (Homo sapiens) (UniProt P63010); experiment: inhibitors of arrestin peptide binding to AP2, pilot screen, biochemical, validation set, GST-AP2 beads, flow cytometry (AID 504541;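 active = inhibition above 54%, about 3 SD of non-fluorescent compounds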;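 note: AP2 carries R879A mutation and is captured from E. coli lysate; bead-bound FITC arrestin peptide fluorescence measuring arrestin peptide binding to AP2; 0% = DMSO wells and 100% = excess unlabeled arrestin peptide control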); settings: FITC arrestin peptide, at 10 µM, stronger effect = higher value, AP2 beta2 appendage fragment, R879A mutant
# [12] = yeast V-ATPase proton transport modulators, S. cerevisiae, pHLuorin, HTS validation (AID 504600; in the data active = response above about 15%;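 note: plate controls were DMSO for no effect and reference compound for full effect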); settings: S. cerevisiae pHLuorin cytosolic pH, at 10 µM, stronger effect = higher value
# [13] = test system: anti-desmoglein-3 scFv antibody binding to human DSG3; experiment: inhibitors of anti-DSG3 scFv binding to DSG3, pilot screen, biochemical, validation compound set, bead-based, flow cytometry (AID 588368;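 active = binding below the plate cutoff, the plate median minus 3 SD, with a reading above zero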;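 note: signal is the median channel fluorescence of bead-bound GFP antibody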); settings: Protein G beads, DSG3-Fc, scFv-GFP binding, at 10 µM, stronger effect = lower value
# [14] = inhibitors of fungal efflux pumps CDR1, CDR2, MDR1, pilot screen, validation compound set, multiplex, phenotypic (AID 588506;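 active = efflux inhibition above 0.42, the validation set average plus 4 SD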;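 note: Nile Red retained in cells so higher fluorescence means more efflux inhibition; 0 = negative control wells and 1 = enniatin B 25 µM full block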); settings: S. cerevisiae pump-expressing triplex, Nile Red efflux flow cytometry; at 10 µM; stronger effect = higher value; the pumps come from Candida albicans
# [15] = target: ATP-binding cassette sub-family B member 6 (Homo sapiens) (UniProt Q9NP58); experiment: ABCB6 transporter inhibitors, pilot screen, K562-ABCB6 cells, flow cytometry, validation set (AID 588550;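 active = inhibition above the screen-wide mean plus 3 SD, about 51%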;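 note: 0% = DMSO wells and 100% = benzethonium chloride 70 µM positive control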); settings: K562-ABCB6 porphyrin accumulation, 1 h, at 10 µM, stronger effect = higher value
# [16] = promoters of myeloid differentiation in arrested cells, primary screen, cell-based, GFP/MAC1 double positive, flow cytometry, validation set (AID 588685); settings: ER-HoxA9 marrow cells, stronger effect = higher value, normalized: vehicle 0, fulvestrant 100;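 note: compound exposure lasts four days before antibody staining and flow analysis; 0% = DMSO wells and 100% = 5 µM fulvestrant positive control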
# Beta-2 adrenergic receptor (Homo sapiens), sequence (P07550 whole entry, looked up): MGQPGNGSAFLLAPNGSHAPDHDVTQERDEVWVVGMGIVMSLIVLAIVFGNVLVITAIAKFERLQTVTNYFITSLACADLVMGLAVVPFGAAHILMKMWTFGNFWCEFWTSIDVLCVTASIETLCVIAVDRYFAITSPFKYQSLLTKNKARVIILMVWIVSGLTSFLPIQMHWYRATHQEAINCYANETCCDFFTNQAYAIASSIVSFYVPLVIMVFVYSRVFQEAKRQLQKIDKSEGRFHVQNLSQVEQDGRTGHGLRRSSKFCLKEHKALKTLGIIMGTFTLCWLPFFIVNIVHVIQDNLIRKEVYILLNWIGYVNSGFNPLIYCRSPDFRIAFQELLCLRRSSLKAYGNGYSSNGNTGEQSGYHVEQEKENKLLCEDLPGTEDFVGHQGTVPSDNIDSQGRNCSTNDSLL
# Beta-adrenergic receptor kinase 1 (Homo sapiens), sequence (P25098 whole entry, looked up): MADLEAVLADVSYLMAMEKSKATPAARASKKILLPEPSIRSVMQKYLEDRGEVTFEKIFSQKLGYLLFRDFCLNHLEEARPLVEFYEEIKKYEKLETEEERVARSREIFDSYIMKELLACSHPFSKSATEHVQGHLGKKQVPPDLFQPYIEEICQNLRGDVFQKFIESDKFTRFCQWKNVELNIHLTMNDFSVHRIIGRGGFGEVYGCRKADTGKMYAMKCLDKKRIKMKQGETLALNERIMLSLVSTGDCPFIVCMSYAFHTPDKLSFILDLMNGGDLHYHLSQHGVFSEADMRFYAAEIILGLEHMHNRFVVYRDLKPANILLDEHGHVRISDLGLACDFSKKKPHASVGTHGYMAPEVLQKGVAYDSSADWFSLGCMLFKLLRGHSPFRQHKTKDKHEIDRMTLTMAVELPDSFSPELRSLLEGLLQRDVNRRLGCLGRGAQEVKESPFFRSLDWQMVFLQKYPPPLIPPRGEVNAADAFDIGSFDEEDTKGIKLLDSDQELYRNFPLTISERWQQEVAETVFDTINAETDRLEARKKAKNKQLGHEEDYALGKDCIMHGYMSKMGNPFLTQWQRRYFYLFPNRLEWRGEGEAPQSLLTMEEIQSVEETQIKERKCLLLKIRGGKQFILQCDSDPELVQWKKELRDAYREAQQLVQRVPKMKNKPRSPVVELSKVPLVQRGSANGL
# ATP-binding cassette sub-family B member 6 (Homo sapiens), sequence (Q9NP58 whole entry, looked up): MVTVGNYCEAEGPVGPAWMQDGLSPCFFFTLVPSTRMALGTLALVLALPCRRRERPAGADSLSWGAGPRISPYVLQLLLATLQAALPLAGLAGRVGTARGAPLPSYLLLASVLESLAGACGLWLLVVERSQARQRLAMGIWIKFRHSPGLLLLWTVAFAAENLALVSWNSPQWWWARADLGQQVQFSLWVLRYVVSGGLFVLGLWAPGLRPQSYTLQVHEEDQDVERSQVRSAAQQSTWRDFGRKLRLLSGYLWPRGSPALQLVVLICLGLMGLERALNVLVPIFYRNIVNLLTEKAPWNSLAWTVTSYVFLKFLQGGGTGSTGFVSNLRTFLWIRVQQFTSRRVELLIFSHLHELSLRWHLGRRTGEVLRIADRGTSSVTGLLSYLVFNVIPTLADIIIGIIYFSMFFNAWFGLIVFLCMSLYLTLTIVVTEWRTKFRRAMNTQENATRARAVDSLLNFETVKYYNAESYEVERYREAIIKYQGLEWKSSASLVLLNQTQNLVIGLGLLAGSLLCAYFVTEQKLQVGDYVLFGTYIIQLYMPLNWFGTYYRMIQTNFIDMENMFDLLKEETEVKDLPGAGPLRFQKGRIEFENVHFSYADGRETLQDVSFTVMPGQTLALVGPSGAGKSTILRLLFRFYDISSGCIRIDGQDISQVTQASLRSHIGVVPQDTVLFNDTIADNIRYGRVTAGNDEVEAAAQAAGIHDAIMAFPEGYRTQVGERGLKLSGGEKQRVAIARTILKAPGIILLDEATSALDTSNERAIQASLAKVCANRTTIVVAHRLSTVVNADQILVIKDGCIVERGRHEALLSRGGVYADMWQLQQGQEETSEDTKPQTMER
# AP-2 complex subunit beta (Homo sapiens), sequence (P63010 whole entry, looked up, the tested form may be a part, one chain of several): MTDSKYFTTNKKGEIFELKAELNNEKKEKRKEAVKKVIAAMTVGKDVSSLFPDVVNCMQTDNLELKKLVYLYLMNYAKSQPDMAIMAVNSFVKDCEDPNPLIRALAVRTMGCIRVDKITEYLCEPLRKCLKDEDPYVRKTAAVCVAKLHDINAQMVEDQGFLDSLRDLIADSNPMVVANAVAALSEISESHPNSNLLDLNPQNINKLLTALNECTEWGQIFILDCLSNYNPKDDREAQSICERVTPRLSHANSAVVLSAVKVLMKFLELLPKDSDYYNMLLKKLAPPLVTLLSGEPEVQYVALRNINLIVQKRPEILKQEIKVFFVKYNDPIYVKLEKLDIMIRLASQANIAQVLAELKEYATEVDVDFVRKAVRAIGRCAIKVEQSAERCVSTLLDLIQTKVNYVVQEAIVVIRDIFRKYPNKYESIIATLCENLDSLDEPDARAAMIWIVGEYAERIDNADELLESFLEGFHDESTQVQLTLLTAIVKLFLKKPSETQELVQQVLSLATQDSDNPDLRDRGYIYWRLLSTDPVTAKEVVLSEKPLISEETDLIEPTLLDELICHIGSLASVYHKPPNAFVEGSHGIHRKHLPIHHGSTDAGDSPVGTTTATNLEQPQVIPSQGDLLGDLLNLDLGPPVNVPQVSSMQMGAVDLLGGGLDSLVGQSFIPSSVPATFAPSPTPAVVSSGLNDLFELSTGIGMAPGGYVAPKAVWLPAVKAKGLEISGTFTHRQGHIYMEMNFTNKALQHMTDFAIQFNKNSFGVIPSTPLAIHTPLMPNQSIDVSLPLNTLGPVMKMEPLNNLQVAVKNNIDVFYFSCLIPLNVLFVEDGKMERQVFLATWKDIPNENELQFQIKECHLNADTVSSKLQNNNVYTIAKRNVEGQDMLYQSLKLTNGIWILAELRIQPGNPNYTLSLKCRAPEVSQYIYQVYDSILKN
# Integrin beta-1 (Homo sapiens) + Integrin alpha-4 (Homo sapiens), sequence (P05556 whole entry, looked up): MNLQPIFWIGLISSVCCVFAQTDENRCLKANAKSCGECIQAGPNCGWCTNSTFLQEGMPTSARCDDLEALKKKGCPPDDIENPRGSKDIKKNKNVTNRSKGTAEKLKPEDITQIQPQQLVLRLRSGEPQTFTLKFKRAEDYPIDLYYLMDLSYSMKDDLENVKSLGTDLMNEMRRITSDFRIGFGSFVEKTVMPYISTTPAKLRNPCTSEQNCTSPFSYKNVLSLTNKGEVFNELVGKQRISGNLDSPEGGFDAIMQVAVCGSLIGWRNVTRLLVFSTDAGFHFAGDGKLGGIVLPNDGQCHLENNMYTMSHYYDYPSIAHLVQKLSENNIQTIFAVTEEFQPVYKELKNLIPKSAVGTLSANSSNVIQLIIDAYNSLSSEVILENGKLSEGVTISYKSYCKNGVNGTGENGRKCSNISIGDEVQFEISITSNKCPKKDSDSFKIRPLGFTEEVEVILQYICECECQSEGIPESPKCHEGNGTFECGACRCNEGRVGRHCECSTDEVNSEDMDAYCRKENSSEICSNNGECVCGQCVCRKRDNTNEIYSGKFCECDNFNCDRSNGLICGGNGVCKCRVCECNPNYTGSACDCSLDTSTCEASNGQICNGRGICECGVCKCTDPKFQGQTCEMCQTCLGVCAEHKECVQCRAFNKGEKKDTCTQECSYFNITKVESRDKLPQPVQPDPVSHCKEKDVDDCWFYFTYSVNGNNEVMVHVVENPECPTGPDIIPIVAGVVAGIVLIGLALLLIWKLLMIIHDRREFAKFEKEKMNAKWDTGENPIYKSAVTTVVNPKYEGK
# Integrin beta-1 (Homo sapiens) + Integrin alpha-4 (Homo sapiens), sequence (P13612 whole entry, looked up): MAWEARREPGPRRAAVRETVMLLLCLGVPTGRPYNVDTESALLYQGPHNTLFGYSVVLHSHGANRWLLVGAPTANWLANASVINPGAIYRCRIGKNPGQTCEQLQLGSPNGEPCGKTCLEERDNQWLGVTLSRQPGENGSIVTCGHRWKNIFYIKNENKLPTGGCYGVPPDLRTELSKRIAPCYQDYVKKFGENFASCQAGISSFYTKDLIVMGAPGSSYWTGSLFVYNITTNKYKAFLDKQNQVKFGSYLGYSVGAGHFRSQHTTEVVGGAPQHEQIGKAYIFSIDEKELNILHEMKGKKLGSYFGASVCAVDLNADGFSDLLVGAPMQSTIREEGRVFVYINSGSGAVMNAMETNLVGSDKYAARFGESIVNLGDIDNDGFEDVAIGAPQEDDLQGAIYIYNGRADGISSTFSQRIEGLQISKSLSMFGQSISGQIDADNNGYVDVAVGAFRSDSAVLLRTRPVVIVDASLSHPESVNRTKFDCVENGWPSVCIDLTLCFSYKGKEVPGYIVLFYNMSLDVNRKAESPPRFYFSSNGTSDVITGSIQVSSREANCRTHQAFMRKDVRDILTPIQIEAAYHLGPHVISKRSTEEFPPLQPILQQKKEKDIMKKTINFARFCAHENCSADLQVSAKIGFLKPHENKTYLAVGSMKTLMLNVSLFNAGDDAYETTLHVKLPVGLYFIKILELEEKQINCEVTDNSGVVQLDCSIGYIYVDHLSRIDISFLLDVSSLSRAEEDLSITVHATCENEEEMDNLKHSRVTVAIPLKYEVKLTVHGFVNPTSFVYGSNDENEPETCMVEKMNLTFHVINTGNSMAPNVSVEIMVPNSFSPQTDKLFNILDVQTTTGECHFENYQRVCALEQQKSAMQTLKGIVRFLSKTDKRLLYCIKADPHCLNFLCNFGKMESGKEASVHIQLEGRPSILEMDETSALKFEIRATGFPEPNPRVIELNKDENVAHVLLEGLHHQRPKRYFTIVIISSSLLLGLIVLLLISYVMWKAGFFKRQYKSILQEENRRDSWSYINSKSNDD
Structure (SMILES),percent of DMSO control GFP [1],GFP response vs DMSO [2],percent response of DMSO control [3],GFP response vs DMSO [4],"GFP response, % of DMSO [5]",double positive events [6] [%],vesicle binding response [6],inhibition [7],superoxide response (% of plate) [8],aptamer binding inhibition [9],response [10],inhibition [11],response [12],binding (% of control) [13],efflux inhibition (fraction of control) [14],inhibition [15],differentiation response [16]
O=C(O)CCn1cnc2ccccc2c1=O,97.8% (inactive),113% (inactive),93.9% (inactive),111% (inactive),97.4% (inactive),58.8,172% (inactive),9.13% (inactive),101% (inactive),4% (inactive),-1.18% (inactive),-3.21% (inactive),5.74% (inactive),101% (inactive),-0.28 (inactive),7% (inactive),-8.8% (inactive)
CC(=O)N(C(C)=O)c1nc2nc(C)cc(C)n2n1,94.6% (inactive),133% (inactive),110% (inactive),86.4% (inactive),107% (inactive),67.9,236% (inactive),0.64% (inactive),98.5% (inactive),6% (inactive),-13.9% (inactive),-10.8% (inactive),-0.39% (inactive),102% (inactive),-0.13 (inactive),11% (inactive),-6.55% (inactive)
O=C(O)c1cnccn1,103% (inactive),94.7% (inactive),93.8% (inactive),108% (inactive),106% (inactive),65,160% (inactive),21% (inactive),102% (inactive),4% (inactive),-18.2% (inactive),-5% (inactive),2.35% (inactive),104% (inactive),-0.21 (inactive),6% (inactive),-4.99% (inactive)
Cc1ccc(/C=N/NC(=O)C2(C)CC2(Br)Br)cc1 (stereo not drawn),101% (inactive),98.7% (inactive),98.6% (inactive),130% (inactive),105% (inactive),60.8,184% (inactive),-7.79% (inactive),84.5% (inactive),-4% (inactive),-4.63% (inactive),4.52% (inactive),1.48% (inactive),104% (inactive),-0.22 (inactive),-2% (inactive),-11.9% (inactive)
CC(=O)CCc1c(C)c2cccc(C)c2[nH]c1=O,104% (inactive),99.6% (inactive),103% (inactive),97.4% (inactive),98.8% (inactive),56.4,269% (inactive),-9.98% (inactive),105% (inactive),1% (inactive),-3.42% (inactive),-3.21% (inactive),-0.84% (inactive),95.5% (inactive),-0.03 (inactive),9% (inactive),-18.4% (inactive)
CCNC(=O)C12CCC(C)(C(=O)O1)C2(C)C (stereo not drawn),105% (inactive),102% (inactive),102% (inactive),95.8% (inactive),101% (inactive),60.6,120% (inactive),8.28% (inactive),105% (inactive),2% (inactive),6.09% (inactive),6.39% (inactive),2.81% (inactive),95.7% (inactive),-0.54 (inactive),7% (inactive),1.17% (inactive)
C/C(=N\NC(=O)c1ccccc1[N+](=O)[O-])c1ccc(Br)s1,98.4% (inactive),107% (inactive),107% (inactive),100% (inactive),101% (inactive),57.5,94.2% (inactive),0.25% (inactive),97.9% (inactive),2% (inactive),-0.6% (inactive),7.49% (inactive),-4.2% (inactive),95.7% (inactive),-0.235 (inactive),-10% (inactive),-4.57% (inactive)
COC(=O)c1[nH]c2ccc(C)cc2c1NC(=O)CN1CCc2cc(OC)c(OC)cc2C1,106% (inactive),111% (inactive),117% (inactive),103% (inactive),105% (inactive),63.8,296% (inactive),-11.8% (inactive),130% (inactive),4% (inactive),10.4% (inactive),-5.24% (inactive),-3.57% (inactive),101% (inactive),0.5 (active),24% (inactive),-10.4% (inactive)
CC(=O)Oc1ccc(C(c2ccc(OC(C)=O)cc2)c2ccccn2)cc1,98.9% (inactive),104% (inactive),99.6% (inactive),125% (inactive),117% (inactive),63.6,203% (inactive),-42% (inactive),105% (inactive),4% (inactive),-25.8% (inactive),-3.7% (inactive),-1.07% (inactive),106% (inactive),0.08 (inactive),6% (inactive),-7.94% (inactive)
